Data taken from PubChem BioAssay.
The source made the active and inactive calls.

How the values were obtained:
[1] = tested on: Plasmodium falciparum Sir2 (PF13_0152, Sir2A); assay: Plasmodium falciparum Sir2A binding compounds – biochemical, small-molecule microarray, 635 nm fluorescence, primary screen (AID 1098); conditions: fluorescence 635 nm, higher = more signal;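 further: score merges spot fluorescence intensity with its signal-to-noise ratio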
[2] = probe aDKK1 binding to arrayed compounds – biochemical, biotinylated probe, 635/667 nm fluorescence, primary screen (AID 1099); conditions: small-molecule microarray, higher = more signal;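 further: score merges 667nm spot fluorescence with signal to noise across triplicate slides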
[3] = probe aCHRDL2 binding to arrayed compounds – biochemical, biotinylated probe, 635/667 nm fluorescence, primary screen (AID 1100); conditions: small-molecule microarray, higher = more signal
[4] = change in splice reporter luminescence, either direction, cell-based, HEK293, spliceosome inhibition project, primary screen (AID 1101); conditions: HEK293 splicing luciferase reporter, 24 h, higher = more signal, called active from +8 up or from −8 down;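 further: HEK293 cells carrying a splicing-competent luciferase reporter gene; test concentration not given here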
[5] = molecular target: Fibroblast growth factor 10 (Homo sapiens) (UniProt O15520); assay: compounds binding fibroblast growth factor 10 – biochemical, small-molecule microarray, 635 nm fluorescence, primary screen (AID 1102); conditions: FGF10 binding, fluorescence 635 nm, higher = more signal
[6] = tested on: glycogen synthase kinase-3 (GSK3A per assay name; protocol says GSK3B); assay: compounds binding glycogen synthase kinase-3 – biochemical, small-molecule microarray, 635 nm fluorescence, GSK3A, primary screen (AID 1103); conditions: fluorescence 635 nm, higher = more signal; further: the record names both GSK3A and GSK3B
[7] = molecular target: Epidermal growth factor receptor (Homo sapiens) (UniProt P00533); assay: compounds binding epidermal growth factor receptor – biochemical, small-molecule microarray, 635 nm fluorescence, primary screen (AID 1104); conditions: EGFR binding, higher = more signal;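 further: score merges 667 nm emission intensity with spot signal to noise over triplicate slides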
[8] = molecular target: Follistatin-related protein 3 (Homo sapiens) (UniProt O95633); assay: compounds binding follistatin-related protein 3 – biochemical, small-molecule microarray, 635 nm fluorescence, primary screen (AID 1105); conditions: FSTL3 binding, higher = more signal;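 further: score merges emission near 667 nm and signal to noise per printed spot across three slides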
[9] = molecular target: Dickkopf-related protein 1 (Homo sapiens) (UniProt O94907); assay: small molecules binding DKK1 protein – biochemical, small-molecule microarray, 635 nm fluorescence scan, primary screen (AID 1106); conditions: higher = more signal;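 further: score merges emission near 667 nm with signal to noise over three replicate slides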
[10] = tested on: Inhibin beta A chain (activin A); assay: small molecules binding activin A – biochemical, small-molecule microarray, 635 nm fluorescence scan, primary screen (AID 1107); conditions: INHBA, higher = more signal;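 further: mouse activin A protein probed at 4.33 µg/mL on printed slides; score merges bound-protein fluorescence near 667 nm with spot signal-to-noise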
[11] = tested on: Human papillomavirus type 1a protein E7 (residues 44-93); assay: small molecules binding HPV E7 44-93 – biochemical, small-molecule microarray, residues 44-93, 635 nm fluorescence, primary screen (AID 1108); conditions: fluorescence 635 nm, higher = more signal;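 further: E7 fragment applied at 1 µg/mL in TBST for 1 h at 4 C; score combines spot fluorescence with its signal to noise ratio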
[12] = hepatitis C replication reporter changes, two-sided – Huh7 cells, luciferase reporter, HCV replication inhibitor project, primary screen (AID 1109); conditions: Huh7 HCV replicon luciferase reporter, 48 h; higher = more signal;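 further: huh7 hepatoma cells harbouring a luciferase neomycin HCV replicon reporter; luciferase luminescence as measure of HCV replicon replication; test concentration not given here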
[13] = molecular target: Left-right determination factor 2 (Homo sapiens) (UniProt O00292); assay: small molecules binding LEFTY2 protein – biochemical, small-molecule microarray, 635 nm fluorescence scan, primary screen (AID 1110); conditions: higher = more signal
[14] = molecular target: Calmodulin-1 (Homo sapiens) (UniProt P0DP23); assay: small molecules binding calmodulin-1 with EGTA – biochemical, small-molecule microarray, Cy5-labelled CALM1, profiling panel (AID 1111); conditions: Cy5-CALM1 binding fluorescence, higher = more signal;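 further: labelled calmodulin applied in Tris saline Tween buffer holding calcium plus EGTA and DTT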
[15] = molecular target: Calmodulin-1 (Homo sapiens) (UniProt P0DP23); assay: small molecules binding Ca-loaded calmodulin-1 – biochemical, small-molecule microarray, Cy5-labelled CALM1, plus calcium, artefact control for SMM control-protein annotation, profiling panel (AID 1112); conditions: Cy5-CALM1 binding fluorescence, higher = more signal;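 further: score merges spot fluorescence with signal to noise from triplicate slides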
[16] = probe aWnt5a binding to arrayed compounds – biochemical, biotinylated probe, 635/667 nm fluorescence, primary screen (AID 1113); conditions: small-molecule microarray, higher = more signal;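 further: score merges 667 nm fluorescence intensity with signal-to-noise per printed feature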
[17] = probe aShh binding to arrayed compounds – biochemical, biotinylated probe, 635/667 nm fluorescence, primary screen (AID 1114); conditions: small-molecule microarray, higher = more signal;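 further: probe is biotin-labelled aShh protein from a stem cell growth factor screen; measures binding of labelled protein to compounds printed on the slide; score merges feature fluorescence at 667 nm with signal-to-noise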
[18] = probe aNog binding to arrayed compounds – biochemical, biotinylated probe, 635/667 nm fluorescence, primary screen (AID 1115); conditions: small-molecule microarray, higher = more signal;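 further: probe is biotinylated aNog protein used at 0.15 µg/mL for 1 h at 4 C; z-score combines 667 nm fluorescence of each spot with its signal to noise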
[19] = molecular target: Torsin-1A-interacting protein 1 (Homo sapiens) (UniProt Q5JTV8); assay: compound microarray binding of lysate hLAP1 – cell lysate, small-molecule microarray, COS7 lysate, 635/667 nm fluorescence, primary screen (AID 1116); conditions: 635 nm fluorescence, higher = more signal
[20] = molecular target: Alpha-bungarotoxin (Bungarus multicinctus) (UniProt P60615); assay: compounds binding labelled alpha-BTX control protein – biochemical, small-molecule microarray, Alexa647 label, 635/667 nm fluorescence, artefact control for SMM control protein annotation, profiling panel (AID 1117); conditions: alpha-BTX-A647 binding fluorescence, higher = more signal
Sequence of Alpha-bungarotoxin (Bungarus multicinctus) (P60615 whole entry, looked up): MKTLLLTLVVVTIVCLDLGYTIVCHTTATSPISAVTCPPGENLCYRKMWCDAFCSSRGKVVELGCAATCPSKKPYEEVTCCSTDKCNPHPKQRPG

Sequence of Fibroblast growth factor 10 (Homo sapiens) (O15520 whole entry, looked up): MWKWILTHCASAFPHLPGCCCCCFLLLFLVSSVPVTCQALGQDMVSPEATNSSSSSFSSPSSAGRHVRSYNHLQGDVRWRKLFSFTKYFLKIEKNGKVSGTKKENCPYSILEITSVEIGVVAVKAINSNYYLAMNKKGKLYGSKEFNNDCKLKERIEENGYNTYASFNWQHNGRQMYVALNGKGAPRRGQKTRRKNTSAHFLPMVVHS
Sequence of Left-right determination factor 2 (Homo sapiens) (O00292 whole entry, looked up): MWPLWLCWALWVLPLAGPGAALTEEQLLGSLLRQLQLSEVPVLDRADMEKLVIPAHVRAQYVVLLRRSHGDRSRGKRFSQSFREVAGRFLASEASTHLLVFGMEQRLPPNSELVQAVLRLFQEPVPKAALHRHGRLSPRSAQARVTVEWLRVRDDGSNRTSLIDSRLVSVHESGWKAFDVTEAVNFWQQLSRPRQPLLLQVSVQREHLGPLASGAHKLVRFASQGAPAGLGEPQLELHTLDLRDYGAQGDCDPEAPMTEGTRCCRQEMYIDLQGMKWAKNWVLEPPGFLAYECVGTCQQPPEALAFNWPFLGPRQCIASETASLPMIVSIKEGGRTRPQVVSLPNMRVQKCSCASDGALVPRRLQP
Sequence of Epidermal growth factor receptor (Homo sapiens) (P00533 whole entry, looked up): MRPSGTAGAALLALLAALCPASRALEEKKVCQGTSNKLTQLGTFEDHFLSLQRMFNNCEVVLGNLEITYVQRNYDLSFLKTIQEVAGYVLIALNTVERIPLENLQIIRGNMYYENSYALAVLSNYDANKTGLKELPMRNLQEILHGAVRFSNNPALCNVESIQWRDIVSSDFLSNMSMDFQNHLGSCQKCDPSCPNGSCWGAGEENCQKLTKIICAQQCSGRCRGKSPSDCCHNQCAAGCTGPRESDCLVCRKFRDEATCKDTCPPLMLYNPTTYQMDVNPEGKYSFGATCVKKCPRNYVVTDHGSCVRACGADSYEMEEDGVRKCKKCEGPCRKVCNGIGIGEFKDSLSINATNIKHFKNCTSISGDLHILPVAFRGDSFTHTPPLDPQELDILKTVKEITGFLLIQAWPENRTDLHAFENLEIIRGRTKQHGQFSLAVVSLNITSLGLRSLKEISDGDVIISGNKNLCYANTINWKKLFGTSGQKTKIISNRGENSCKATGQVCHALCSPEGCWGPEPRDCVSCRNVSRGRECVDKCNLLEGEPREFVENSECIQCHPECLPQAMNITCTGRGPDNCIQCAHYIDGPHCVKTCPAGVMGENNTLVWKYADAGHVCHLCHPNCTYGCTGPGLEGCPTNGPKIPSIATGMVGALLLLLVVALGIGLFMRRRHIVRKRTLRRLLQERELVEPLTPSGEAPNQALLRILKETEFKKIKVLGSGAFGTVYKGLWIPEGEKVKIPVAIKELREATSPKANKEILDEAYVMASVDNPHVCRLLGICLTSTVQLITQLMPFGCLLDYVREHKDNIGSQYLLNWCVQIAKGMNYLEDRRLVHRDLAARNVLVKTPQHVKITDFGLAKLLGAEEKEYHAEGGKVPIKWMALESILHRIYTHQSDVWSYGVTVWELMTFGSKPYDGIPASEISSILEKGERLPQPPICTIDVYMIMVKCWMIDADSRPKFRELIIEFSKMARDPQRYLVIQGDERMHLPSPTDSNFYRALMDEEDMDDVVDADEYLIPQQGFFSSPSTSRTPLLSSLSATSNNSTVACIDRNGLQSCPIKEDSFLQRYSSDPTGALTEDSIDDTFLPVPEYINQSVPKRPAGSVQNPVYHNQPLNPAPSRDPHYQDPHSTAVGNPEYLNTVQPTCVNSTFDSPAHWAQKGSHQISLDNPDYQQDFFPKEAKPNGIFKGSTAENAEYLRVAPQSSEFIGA
Sequence of Dickkopf-related protein 1 (Homo sapiens) (O94907 whole entry, looked up): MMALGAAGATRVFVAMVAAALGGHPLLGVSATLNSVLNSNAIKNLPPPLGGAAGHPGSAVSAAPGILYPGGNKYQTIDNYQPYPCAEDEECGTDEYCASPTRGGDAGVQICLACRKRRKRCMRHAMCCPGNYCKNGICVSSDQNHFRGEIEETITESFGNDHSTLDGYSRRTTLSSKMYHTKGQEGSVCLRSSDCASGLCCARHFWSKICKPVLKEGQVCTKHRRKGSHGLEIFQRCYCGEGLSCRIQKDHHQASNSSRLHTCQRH
Sequence of Torsin-1A-interacting protein 1 (Homo sapiens) (Q5JTV8 whole entry, looked up): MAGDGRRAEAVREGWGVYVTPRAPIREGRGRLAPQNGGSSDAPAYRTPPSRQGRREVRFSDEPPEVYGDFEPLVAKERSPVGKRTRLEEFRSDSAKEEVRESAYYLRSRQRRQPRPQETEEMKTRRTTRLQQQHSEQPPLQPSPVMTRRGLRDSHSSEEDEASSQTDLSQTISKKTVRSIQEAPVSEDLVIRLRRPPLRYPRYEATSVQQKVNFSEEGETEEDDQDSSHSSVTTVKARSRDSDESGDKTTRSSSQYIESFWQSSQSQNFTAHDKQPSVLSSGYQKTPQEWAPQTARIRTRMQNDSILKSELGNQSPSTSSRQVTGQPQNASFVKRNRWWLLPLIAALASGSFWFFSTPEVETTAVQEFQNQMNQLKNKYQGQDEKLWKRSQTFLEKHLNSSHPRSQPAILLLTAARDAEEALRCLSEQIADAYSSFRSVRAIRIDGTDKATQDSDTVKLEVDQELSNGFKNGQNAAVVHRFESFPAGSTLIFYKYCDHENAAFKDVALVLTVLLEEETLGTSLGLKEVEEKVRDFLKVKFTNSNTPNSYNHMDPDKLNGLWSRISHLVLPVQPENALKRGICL
Sequence of Follistatin-related protein 3 (Homo sapiens) (O95633 whole entry, looked up): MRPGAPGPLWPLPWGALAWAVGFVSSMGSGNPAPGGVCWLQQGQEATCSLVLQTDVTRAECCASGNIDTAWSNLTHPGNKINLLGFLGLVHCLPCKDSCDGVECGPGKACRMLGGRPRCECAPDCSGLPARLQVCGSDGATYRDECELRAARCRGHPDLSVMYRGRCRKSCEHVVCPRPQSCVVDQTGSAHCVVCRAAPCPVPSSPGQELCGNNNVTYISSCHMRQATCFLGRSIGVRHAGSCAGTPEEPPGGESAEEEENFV

Structure (SMILES) | composite z-score [1] | composite z-score [2] | composite z-score [3] | z-score [4] | composite z-score [5] | composite z-score [6] | composite z-score [7] | composite z-score [8] | composite z-score [9] | composite z-score [10] | composite z-score [11] | z-score [12] | composite z-score [13] | composite z-score [14] | composite z-score [15] | composite z-score [16] | composite z-score [17] | composite z-score [18] | composite z-score [19] | composite z-score [20]
NC(=O)[C@H]1[C@@H]2C(=O)O[C@@H](c3ccccc3)[C@@H](c3ccccc3)N2[C@@H](c2ccc(O)cc2)[C@]12C(=O)Nc1ccc(C#CCCO)cc12 | 1.61 | -0.0626 | 0.604 | -0.205 (inactive) | -0.187 | -1.6 | -1.52 | -0.681 | -0.889 | -0.142 | -1.74 | 0.179 | -1.05 | -0.742 | 0.661 | -0.175 | -0.0769 | -0.158 | -0.819 | -1.58
CSCC[C@@H]1NC(=O)CC=C[C@@H](C)COC(=O)[C@H](CCSC)NC(=O)CC=C[C@@H](C)COC1=O | -0.191 | -0.396 | -0.607 | -1.02 (inactive) | 0.435 | 0.0287 | 0.434 | 0.678 | 1.12 | -0.149 | -0.507 | -0.116 | 0.42 | -1.21 | -0.58 | -0.168 | 0.0756 | -0.255 | -0.242 | -0.222
CC(C)N1CC=CC23O[C@@H]4/C=C\CCCOC(=O)C4[C@H]2C(=O)N(CCO)[C@@H]3C1=O (stereo not given in full) | 1.01 | 0.155 | 0.677 | -1.84 (inactive) | -0.363 | -0.456 | -1.02 | -0.516 | -1.08 | 1.45 | -0.526 | -0.648 | -0.999 | -0.428 | -0.793 | -0.188 | -0.0769 | -0.0624 | 2.9 | -0.493
CCN1C(C)=C(C(=O)OC)[C@@H](c2ccccc2)N2C(=O)[C@](O)(C(=O)OC)[C@@H](c3ccccc3)C(C(C)=O)=C12 | -1.67 | 0.182 | -0.539 | -2.82 (inactive) | 0.799 | 0.529 | 0.621 | 1.04 | 0.515 | 1.15 | -0.0269 | -0.279 | 0.784 | -0.693 | -0.0342 | -0.0125 | -0.262 | 0.19 | 0.0025 | -0.576
O=C1c2ccccc2[C@](Cc2ccccc2I)(C(=O)NCC(F)(F)F)[C@H](c2ccc(CO)cc2)N1Cc1ccccc1C(F)(F)F | 0.795 | -0.582 | -0.243 | 0.133 (inactive) | 0.222 | 0.926 | 0.106 | 0.523 | 0.0221 | -0.33 | 0.517 | -0.326 | 0.13 | 1.47 | 0.296 | -0.149 | 0.164 | -0.0101 | 0.857 | 0.449
CO[C@@H]1COC(=O)[C@H](C)NC(=O)CC=C[C@@H](C)[C@H](NS(=O)(=O)c2ccc(C)cc2)COC(=O)CC=C[C@@H]1C | -0.876 | -0.435 | -0.505 | -0.373 (inactive) | 0.0743 | -0.11 | 0.286 | -0.0201 | 0.0647 | -0.204 | -0.232 | 0.108 | 0.46 | -0.356 | -0.239 | -0.0718 | -0.138 | -0.246 | 0.117 | -0.573
COCCOC(=O)N1C(=O)[C@@]2(c3cc(C#CCCO)ccc31)[C@H](c1ccc(OCCO)cc1)N1[C@H](c3ccccc3)[C@H](c3ccccc3)OC(=O)[C@H]1[C@@H]2C(=O)NC[C@H](O)c1ccccc1 | 1.3 | 0.0564 | -0.0641 | -0.6 (inactive) | 1.31 | 1 | 0.776 | 1.41 | 0.923 | 0.701 | 1.39 | -1.13 | 0.795 | 0.969 | 0.003 | -0.001 | -0.0904 | -0.213 | 1.29 | 1.05
O=C1c2ccccc2[C@](Cc2ccccc2I)(C(=O)O)[C@H](c2ccc(CO)cc2)N1C1CCCCC1 | 1.31 | 0.94 | 1.05 | -1.32 (inactive) | 1.28 | 1.28 | 0.947 | 1.06 | 0.16 | 0.198 | 1.02 | -1.33 | 0.15 | 1.61 | 0.487 | -0.0203 | -0.018 | 0.213 | 1.5 | 1.53
COc1cc([C@@H]2N[C@H](C(=O)O)Cc3c2[nH]c2ccccc32)cc(OC)c1OC | 0.175 | -0.0572 | -0.272 | -0.526 (inactive) | 0.644 | 0.167 | 0.3 | 0.508 | 0.977 | -1.7 | 0.297 | -0.0056 | 0.649 | -0.0344 | -0.494 | -0.0328 | -0.221 | 0.0374 | 0.0517 | 0.441
O=C1OCC=C[C@H]2OC34C=CCN(Cc5ccccc5)C(=O)[C@H]3N(CCCCCO)C(=O)[C@@H]4[C@@H]12 (stereo not given in full) | 1.41 | -0.212 | 0.528 | -1.45 (inactive) | -0.606 | -0.447 | -1.36 | -0.647 | -1.01 | 0.18 | -0.646 | -0.615 | -1.84 | -0.398 | 1.08 | -0.169 | -0.138 | 0.161 | -0.328 | -1.52
C=C(COC)/C(=C/C[C@H](OC(C)=O)c1ccc(OCCO)cc1)c1cnc2ccccc2c1 | -0.407 | 0.231 | -0.146 | -1.48 (inactive) | 0.741 | 0.844 | 0.716 | 1.46 | 0.766 | 1.8 | 0.5 | -0.773 | 0.523 | 0.339 | 0.214 | -0.001 | 0.261 | 0.0107 | 0.458 | 1.56
C=CCC1=C[C@H]2[C@H]([C@@H]3C=C[C@]2(CC=C)C(=O)[C@]32CO2)[C@@]2(CO2)C1=O | 1.29 | -0.354 | -0.69 | -0.414 (inactive) | 1.14 | -0.0104 | 1.58 | 1.31 | 1.8 | 1.9 | -0.763 | -4.15 | 1.24 | -1.06 | -2.27 | 0.133 | -0.1 | 2.17 | 0.163 | 0.345
CN(C)CCCC[C@@H]1NC(=O)[C@@H]2C[C@H](C(=O)NCCCCCNC(=O)CS)[C@H](c3ccc(O)cc3)N2C1=O | 1.19 | 0.0418 | -0.109 | -0.812 (inactive) | 1.11 | 0.667 | 0.0635 | 1.18 | 1.81 | 0.687 | 0.664 | 0.873 | 1.17 | 0.0884 | 1.25 | -0.124 | 0.199 | 0.498 | 0.761 | 1.65
COC(=O)C(CC#Cc1ccc2c(c1)[C@]1(C(=O)N2)[C@H](C(=O)N2CCCCCCC2)[C@H]2C(=O)O[C@H](c3ccccc3)[C@H](c3ccccc3)N2[C@@H]1c1ccc(O)cc1)C(=O)OC | 0.465 | -0.2 | 0.269 | -0.751 (inactive) | -1.05 | -1.63 | -0.887 | -0.635 | -0.785 | 0.16 | -1.26 | -0.789 | -0.537 | -0.433 | -0.236 | -0.125 | -0.0769 | -0.411 | -0.723 | -0.715
CO[C@H]1COC(=O)[C@H](CCSC)NC(=O)CC=C[C@@H](C)COC(=O)[C@@H](OCc2ccccc2)C=C[C@@H]1C | 0.979 | 0.981 | -1.41 | -0.342 (inactive) | 0.485 | 0.743 | 0.574 | 1.15 | 2 | 0.397 | -0.457 | -0.704 | 1.23 | -0.86 | -1.6 | -0.182 | -0.1 | -0.541 | -0.0258 | -0.414
CCCCO[C@H]1C[C@H]2C(Br)=C[C@@]1(CO)C(=O)[C@]21CO1 | -0.145 | -0.482 | -1.04 | -1.53 (inactive) | 0.136 | -0.243 | 0.156 | 0.184 | 0.308 | 0.363 | -0.122 | -1.46 | 0.456 | -0.795 | -1.33 | -0.146 | -0.123 | -0.278 | -0.242 | -0.755
